Measurements reported in the supplement of paper PMC11732987, “Enantioselective OTUD7B fragment discovery through chemoproteomics screening and high-throughput optimisation” (Communications Chemistry, 2025).

What was measured:
Assay in all cases: log2 ratio of Biotin-Ahx-Ub-VS probe labelling (fragment/DMSO); higher = less target engagement (more negative = stronger competition), active = hit call of the paper (q ≤ 0.05, log2 ratio ≤ -1)
Details in all cases: compound concentration: 200 uM; treatment time: 3 h
USP9X = USP9X (UniProt Q93008)
Sequence of USP9X (Q93008 whole entry, the tested form may be a part): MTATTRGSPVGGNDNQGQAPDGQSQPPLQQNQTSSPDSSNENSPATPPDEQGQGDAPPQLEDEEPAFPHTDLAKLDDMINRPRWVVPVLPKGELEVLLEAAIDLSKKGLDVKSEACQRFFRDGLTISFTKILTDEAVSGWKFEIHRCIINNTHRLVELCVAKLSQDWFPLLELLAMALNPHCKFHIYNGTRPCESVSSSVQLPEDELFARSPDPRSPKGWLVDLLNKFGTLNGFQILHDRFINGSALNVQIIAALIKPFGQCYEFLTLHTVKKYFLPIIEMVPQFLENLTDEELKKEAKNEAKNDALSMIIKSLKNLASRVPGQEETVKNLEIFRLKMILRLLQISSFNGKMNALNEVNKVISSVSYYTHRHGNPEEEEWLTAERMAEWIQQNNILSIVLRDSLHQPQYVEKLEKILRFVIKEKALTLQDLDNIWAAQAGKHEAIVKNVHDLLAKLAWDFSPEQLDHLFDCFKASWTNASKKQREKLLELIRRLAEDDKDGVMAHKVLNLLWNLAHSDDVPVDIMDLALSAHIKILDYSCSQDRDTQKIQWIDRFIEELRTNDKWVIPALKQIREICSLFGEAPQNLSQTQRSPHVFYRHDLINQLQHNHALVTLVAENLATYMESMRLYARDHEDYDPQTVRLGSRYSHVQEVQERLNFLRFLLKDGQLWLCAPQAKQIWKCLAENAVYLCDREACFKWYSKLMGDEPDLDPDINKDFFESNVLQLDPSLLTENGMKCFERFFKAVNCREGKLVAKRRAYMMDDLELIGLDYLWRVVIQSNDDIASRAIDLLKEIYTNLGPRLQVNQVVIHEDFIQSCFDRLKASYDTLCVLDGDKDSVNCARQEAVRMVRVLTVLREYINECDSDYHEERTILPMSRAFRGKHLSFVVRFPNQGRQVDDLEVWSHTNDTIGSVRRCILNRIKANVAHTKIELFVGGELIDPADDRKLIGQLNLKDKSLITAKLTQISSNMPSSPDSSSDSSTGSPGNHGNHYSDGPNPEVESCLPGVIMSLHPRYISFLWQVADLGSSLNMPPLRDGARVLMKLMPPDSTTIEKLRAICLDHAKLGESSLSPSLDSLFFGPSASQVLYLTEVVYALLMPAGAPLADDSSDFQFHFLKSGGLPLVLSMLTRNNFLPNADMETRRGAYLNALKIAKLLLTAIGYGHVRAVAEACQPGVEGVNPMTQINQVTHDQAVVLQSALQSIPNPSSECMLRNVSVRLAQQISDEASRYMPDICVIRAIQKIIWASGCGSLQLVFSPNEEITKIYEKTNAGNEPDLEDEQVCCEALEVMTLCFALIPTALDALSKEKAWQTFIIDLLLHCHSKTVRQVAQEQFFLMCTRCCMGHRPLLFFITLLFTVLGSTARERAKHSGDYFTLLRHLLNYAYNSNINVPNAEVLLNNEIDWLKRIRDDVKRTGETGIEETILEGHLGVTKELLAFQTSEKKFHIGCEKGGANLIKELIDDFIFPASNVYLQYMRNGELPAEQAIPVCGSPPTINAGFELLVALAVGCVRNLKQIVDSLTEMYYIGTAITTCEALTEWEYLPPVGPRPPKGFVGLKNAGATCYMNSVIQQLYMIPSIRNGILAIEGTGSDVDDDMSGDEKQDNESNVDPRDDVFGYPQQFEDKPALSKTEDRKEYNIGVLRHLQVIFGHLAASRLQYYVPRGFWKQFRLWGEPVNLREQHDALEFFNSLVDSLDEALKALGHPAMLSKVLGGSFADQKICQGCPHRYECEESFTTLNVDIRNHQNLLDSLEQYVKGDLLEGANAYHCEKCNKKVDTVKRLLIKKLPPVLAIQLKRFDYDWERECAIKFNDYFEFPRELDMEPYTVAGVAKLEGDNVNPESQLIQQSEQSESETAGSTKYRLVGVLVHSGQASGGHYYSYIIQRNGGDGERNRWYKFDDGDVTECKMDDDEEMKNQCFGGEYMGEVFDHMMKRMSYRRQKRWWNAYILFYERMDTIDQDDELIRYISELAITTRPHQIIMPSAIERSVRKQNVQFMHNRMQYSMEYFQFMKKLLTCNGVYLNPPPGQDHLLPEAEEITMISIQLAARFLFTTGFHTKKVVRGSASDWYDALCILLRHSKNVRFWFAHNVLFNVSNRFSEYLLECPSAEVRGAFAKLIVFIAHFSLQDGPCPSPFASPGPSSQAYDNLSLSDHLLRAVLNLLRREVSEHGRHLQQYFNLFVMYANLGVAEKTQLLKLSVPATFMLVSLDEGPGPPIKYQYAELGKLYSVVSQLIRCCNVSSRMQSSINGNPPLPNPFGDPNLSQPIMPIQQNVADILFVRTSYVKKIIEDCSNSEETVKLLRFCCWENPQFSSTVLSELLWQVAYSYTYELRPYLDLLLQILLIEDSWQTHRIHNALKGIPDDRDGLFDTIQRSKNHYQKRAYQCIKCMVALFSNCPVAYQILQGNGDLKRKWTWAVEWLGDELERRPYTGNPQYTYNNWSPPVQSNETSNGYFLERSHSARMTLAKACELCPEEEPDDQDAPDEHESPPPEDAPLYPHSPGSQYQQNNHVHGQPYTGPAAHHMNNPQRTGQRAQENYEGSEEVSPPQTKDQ
Summary of the method: (§1)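 HEK293T lysate, 495 µg per sample in Tris/CHAPS/IGEPAL buffer with protease inhibitors, was treated in triplicate with fragment at 200 µM or vehicle for 3 h and then with Biotin-Ahx-Ub-VS at 0.5 µM final for 1 h. Labelled DUBs were NeutrAvidin-enriched, digested with LysC and trypsin, and run by diaPASEF LC-MS/MS. Spectronaut label-free quantities were global-median-normalised, and values are average log2 fragment/vehicle ratios by unpaired t-test on proteins with ≥2 unique peptides.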

UniProt O00487 = biological target: UniProt O00487
Summary of the method: as §1

UniProt O00507 = biological target: UniProt O00507
Sequence of UniProt O00507 (O00507 whole entry): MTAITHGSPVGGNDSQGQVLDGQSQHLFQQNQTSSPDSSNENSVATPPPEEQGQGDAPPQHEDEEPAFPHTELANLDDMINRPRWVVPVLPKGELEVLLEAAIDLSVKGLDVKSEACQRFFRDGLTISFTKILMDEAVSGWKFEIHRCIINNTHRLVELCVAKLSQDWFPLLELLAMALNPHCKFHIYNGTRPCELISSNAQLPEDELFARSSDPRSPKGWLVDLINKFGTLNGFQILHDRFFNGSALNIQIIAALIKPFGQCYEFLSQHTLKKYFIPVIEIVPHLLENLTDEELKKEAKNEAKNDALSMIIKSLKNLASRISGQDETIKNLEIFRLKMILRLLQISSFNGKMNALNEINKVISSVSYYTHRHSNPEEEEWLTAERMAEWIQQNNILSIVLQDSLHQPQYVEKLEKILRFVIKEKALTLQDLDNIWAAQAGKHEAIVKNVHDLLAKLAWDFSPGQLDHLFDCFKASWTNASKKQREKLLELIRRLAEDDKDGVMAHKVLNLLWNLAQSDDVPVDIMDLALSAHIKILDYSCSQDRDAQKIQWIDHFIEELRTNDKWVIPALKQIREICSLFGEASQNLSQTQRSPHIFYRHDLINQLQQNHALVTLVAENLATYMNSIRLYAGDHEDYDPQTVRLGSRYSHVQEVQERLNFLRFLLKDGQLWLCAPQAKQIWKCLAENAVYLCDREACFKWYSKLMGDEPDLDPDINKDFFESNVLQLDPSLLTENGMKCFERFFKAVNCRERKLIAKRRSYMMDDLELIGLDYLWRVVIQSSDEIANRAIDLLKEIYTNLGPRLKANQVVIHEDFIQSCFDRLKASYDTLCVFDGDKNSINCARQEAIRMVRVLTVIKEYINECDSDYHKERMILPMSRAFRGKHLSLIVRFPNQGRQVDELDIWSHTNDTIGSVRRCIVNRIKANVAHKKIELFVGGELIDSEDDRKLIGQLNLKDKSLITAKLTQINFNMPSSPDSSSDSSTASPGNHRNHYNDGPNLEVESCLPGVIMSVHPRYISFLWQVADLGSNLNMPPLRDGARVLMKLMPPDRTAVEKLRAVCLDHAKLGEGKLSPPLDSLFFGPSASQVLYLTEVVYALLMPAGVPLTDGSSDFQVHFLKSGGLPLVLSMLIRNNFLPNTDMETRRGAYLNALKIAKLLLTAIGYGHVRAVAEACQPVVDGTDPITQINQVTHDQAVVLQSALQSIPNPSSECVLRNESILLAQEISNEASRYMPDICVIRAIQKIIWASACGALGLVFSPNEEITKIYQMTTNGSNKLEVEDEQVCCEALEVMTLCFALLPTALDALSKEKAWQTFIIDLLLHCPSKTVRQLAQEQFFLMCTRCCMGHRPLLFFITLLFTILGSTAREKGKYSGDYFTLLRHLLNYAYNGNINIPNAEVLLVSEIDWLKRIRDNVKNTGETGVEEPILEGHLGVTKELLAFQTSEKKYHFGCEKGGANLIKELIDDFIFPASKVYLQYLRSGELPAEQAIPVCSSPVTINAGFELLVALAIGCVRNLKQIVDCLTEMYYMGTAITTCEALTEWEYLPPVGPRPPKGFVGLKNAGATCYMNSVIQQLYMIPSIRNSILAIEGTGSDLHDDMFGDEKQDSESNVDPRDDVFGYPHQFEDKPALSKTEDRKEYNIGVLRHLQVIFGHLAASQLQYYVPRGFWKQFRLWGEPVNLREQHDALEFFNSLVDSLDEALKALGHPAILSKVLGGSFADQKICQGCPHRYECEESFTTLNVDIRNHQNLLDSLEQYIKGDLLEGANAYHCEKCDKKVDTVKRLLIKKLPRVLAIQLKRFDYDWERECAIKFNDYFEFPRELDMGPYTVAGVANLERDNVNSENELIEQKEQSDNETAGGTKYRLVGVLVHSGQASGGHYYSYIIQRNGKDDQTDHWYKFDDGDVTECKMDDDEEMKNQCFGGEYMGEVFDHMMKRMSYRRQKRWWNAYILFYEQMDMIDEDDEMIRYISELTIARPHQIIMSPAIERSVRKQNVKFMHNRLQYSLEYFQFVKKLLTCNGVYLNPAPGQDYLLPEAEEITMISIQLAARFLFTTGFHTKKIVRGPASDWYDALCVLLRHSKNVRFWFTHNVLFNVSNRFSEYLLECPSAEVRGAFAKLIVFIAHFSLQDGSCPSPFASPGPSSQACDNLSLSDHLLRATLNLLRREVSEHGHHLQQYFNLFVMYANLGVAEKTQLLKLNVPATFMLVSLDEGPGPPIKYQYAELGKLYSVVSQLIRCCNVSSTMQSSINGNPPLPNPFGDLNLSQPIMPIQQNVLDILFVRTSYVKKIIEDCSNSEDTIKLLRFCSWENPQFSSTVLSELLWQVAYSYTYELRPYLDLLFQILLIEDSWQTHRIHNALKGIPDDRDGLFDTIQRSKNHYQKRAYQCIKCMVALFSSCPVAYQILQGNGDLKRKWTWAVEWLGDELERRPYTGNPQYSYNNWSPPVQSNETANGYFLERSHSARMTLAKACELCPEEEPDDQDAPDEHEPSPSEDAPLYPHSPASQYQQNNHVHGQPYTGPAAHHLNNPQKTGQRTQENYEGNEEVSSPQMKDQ
Summary of the method: as §1

UniProt P51784 = biological target: UniProt P51784
Summary of the method: as §1

UniProt Q5T2D3 = biological target: T1, UniProt Q5T2D3
T1 sequence (whole entry): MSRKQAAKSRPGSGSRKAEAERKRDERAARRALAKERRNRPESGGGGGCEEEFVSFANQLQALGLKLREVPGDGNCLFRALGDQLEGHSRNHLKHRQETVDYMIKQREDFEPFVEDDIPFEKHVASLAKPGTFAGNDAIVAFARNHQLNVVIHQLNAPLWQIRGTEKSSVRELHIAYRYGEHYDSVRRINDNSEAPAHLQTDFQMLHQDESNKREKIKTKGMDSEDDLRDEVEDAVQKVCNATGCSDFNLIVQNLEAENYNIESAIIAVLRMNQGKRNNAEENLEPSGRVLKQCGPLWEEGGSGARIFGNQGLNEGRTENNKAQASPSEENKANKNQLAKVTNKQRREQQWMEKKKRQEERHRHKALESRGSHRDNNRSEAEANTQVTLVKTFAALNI
Summary of the method: as §1

UniProt Q8TE49 = biological target: T2, UniProt Q8TE49
T2 sequence (whole entry): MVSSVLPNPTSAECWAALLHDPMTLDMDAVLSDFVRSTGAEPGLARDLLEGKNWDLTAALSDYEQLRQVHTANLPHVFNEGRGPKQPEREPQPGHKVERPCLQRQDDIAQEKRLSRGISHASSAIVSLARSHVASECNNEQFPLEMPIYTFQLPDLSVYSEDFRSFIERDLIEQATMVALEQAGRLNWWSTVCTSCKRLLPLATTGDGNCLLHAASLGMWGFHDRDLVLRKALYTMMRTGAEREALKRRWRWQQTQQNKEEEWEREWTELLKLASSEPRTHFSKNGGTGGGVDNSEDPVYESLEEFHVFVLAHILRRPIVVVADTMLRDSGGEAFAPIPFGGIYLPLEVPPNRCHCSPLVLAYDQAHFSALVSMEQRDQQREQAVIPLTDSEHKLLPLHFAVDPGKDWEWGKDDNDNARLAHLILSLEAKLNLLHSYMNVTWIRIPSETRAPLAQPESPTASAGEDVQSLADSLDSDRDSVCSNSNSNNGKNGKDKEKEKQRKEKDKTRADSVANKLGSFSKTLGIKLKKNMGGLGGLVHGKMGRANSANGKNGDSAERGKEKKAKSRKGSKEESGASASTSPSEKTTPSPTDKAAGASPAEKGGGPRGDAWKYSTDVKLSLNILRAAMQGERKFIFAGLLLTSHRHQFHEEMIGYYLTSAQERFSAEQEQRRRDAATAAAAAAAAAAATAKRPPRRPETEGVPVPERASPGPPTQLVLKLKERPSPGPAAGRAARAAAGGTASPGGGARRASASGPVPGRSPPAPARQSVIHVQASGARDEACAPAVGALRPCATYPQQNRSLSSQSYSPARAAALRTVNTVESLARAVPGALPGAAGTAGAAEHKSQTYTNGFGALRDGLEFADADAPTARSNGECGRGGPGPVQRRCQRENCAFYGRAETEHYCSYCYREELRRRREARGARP
Summary of the method: as §1

UniProt Q9P2H5 = biological target: T3, UniProt Q9P2H5
T3 sequence (whole entry): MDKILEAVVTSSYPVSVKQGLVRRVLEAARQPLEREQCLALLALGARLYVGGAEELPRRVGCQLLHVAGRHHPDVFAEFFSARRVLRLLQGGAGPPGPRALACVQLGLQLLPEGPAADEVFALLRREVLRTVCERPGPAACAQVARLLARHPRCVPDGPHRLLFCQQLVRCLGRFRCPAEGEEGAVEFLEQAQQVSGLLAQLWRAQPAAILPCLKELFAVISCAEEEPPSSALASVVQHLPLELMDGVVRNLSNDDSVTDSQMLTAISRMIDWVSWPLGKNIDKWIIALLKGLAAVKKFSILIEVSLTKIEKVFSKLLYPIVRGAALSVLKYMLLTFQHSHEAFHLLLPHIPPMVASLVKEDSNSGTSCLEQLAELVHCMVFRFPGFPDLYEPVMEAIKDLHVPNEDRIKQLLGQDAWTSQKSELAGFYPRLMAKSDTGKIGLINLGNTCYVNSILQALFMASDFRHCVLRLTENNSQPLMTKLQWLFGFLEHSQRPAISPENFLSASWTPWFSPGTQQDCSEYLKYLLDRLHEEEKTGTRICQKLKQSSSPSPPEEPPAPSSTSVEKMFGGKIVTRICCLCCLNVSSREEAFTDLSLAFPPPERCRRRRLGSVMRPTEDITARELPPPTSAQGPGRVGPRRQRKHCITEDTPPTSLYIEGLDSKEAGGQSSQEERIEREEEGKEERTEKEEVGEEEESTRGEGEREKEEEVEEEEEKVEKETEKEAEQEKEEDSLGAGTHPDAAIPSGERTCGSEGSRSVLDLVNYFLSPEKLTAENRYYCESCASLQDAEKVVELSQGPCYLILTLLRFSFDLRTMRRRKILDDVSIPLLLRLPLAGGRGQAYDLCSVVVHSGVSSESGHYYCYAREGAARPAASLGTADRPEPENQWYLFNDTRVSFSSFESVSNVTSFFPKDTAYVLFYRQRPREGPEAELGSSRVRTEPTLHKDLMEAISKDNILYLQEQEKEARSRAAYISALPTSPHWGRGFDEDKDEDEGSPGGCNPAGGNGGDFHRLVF
Summary of the method: as §1

UniProt Q9UGI0 = biological target: T4, UniProt Q9UGI0
T4 sequence (whole entry): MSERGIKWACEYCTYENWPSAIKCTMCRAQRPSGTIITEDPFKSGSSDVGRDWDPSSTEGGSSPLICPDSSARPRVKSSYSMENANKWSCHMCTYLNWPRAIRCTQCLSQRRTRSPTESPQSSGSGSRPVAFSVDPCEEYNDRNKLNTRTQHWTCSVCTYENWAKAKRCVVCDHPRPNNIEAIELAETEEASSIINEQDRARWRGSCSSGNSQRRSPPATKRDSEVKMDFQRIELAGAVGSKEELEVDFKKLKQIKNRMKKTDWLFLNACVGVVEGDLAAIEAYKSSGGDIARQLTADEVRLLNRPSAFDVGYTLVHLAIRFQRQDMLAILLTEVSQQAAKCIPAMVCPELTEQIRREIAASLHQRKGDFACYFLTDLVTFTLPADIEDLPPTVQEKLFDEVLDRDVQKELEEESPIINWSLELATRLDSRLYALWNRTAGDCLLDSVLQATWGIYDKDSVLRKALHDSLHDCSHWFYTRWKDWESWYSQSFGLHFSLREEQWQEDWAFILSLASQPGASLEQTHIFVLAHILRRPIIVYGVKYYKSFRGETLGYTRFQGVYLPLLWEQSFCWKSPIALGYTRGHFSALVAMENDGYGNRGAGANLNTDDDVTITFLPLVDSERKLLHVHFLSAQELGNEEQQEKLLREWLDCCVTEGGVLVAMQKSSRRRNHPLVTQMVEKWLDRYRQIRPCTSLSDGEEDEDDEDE
Summary of the method: as §1

YOD1 = biological target: T5, YOD1 (UniProt Q5VVQ6)
T5 sequence (whole entry): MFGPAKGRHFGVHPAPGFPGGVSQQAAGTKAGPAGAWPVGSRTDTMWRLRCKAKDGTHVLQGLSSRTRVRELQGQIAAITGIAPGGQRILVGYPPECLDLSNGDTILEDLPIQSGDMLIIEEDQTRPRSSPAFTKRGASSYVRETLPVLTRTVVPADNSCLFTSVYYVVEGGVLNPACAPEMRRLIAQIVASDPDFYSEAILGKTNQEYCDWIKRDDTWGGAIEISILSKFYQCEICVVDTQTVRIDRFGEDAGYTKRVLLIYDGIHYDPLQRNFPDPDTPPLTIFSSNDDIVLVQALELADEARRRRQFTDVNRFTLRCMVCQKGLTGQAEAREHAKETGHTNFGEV
Summary of the method: as §1

Measured: log2 ratio of Biotin-Ahx-Ub-VS probe labelling

Cc1c(NC(=O)CCl)c(=O)n(-c2ccccc2)n1C
inactive: USP9X 0.00112 | UniProt O00487 -0.111 | UniProt O00507 0.221 | UniProt P51784 -0.106 | UniProt Q5T2D3 -0.105 | UniProt Q8TE49 -0.377 | UniProt Q9P2H5 -0.286 | UniProt Q9UGI0 0.0727 | YOD1 -0.128
